The results in this text go back to PubChem BioAssay (NCI).

Compounds without any hit were thinned out: in the full panel of roughly 83,000, 20% have a hit.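 How to read the values: 0–100, growth inhibition (40 = 60% inhibited); 0, no net growth; -100 to 0, cell death (-40 = 40% of starting cells died; -100 = all dead).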 Unmarked numbers belong to inactive results. The source made the active and inactive calls. Rule for the calls: active = growth percent below 10; inactive = the rest.

Assay in all cases: NCI-60 one-dose screen, 48 h (100 = growth as untreated, 0 = no growth, -100 = all killed)
Assay [1] concerns NCI-H23 lung. Particulars: 10 µM.
The subject of assay [2] is NCI-H226 lung. The conditions noted are these: 10 µM.
In assay [3] the test system is NCI-H322M lung. The conditions noted are these: 10 µM.
The test system of assay [4] is HOP-62 NSCLC. The conditions noted are these: 10 µM.
Assay [5] deals with HOP-92 NSCLC. The conditions noted are these: 10 µM.
The subject of assay [6] is NCI-H522 lung. Particulars: 10 µM.
For assay [7], the system named is A549/ATCC NSCLC. Particulars: 10 µM.
Assay [8] has as its system 786-0 renal. Particulars: 10 µM.
For assay [9], the system named is DU-145 prostate. The conditions noted are these: 10 µM.
Assay [10] deals with K-562 leukemia. Particulars: 10 µM.
The test system of assay [11] is MALME-3M melanoma. Particulars: 10 µM.
Assay [12] concerns RXF 393 renal. The conditions noted are these: 10 µM.
Assay [13] has as its system SF-268 CNS. The conditions noted are these: 10 µM.
Assay [14] has as its system SF-295 CNS. Particulars: 10 µM.
Assay [15] relates to SF-539 CNS. Particulars: 10 µM.
In assay [16] the test system is UACC-257 melanoma. Particulars: 10 µM.
The test system of assay [17] is M14 melanoma. The conditions noted are these: 10 µM unless noted.
For assay [18], the system named is MDA-MB-231 breast. The conditions noted are these: 10 µM.
In assay [19] the test system is NCI-H460 lung. Particulars: 10 µM.

With `O=C(CNS(=O)(=O)Cc1ccccc1)NNc1ccccc1`, the growth was 92.3% in assay [1]; 72.9% in [2]; 75% in assay [3]; 46.3% in [4]; 101% in assay [5]; 41% in assay [6]. Further, the growth in assay [7] is 55.8%; in [8], 76.6%; in assay [9], 67.2%; in assay [10], 9.47% (active); in assay [11] it was 91.3%; in assay [12] it was 120%. Further, the growth in [13] was 60.1%; in assay [14] it was 26.2%; in assay [15] it was 61.4%; in assay [16], 84.5%; in assay [17], 31.1%.
Regarding `Cc1c(-c2ccccc2)[nH]c2ccccc12`, the growth in assay [1] is 103%; in assay [2], 95.3%; in [3], 108%; in assay [4], 104%; in assay [5], 71.8%; in assay [6], 86.1%. Moreover, the growth in [7] was 102%; in assay [9], 107%; in assay [10] it was 110%; in assay [11] it was 106%; in [18] it was 95.1%; in assay [12] it was 109%. The growth in assay [13] was 104%; in assay [14], 106%; in assay [15], 99.3%; in assay [16], 112%; in assay [17], 143%.
Turning to `O=[N+]([O-])c1cc(S(=O)(=O)Nc2ccccc2)ccc1Cl`, the growth in assay [1] is 97%; in assay [2], 99%; in assay [3], 90.9%; in [4], 104%; in assay [5], 90%; in [6], 73.8%. In addition, the growth in assay [7] was 91.6%; in assay [8] it was 100%; in assay [10] it was 83.9%; in [11], 105%; in assay [18], 110%; in assay [12], 114%. Besides, the growth in assay [13] is 99.6%; in [14], 97.2%; in assay [15], 102%; in assay [16] it was 88%; in [17], 88.7%.
Turning to `Cc1cc(C)c(N2C(=O)CC(Sc3ccccc3N)C2=O)c(C)c1` (stereo unspecified), the growth is 82.6% in assay [1]; 112% in assay [3]; 70.4% in assay [4]; 95.6% in [19]; 78.8% in assay [6]; 74.8% in assay [7]. For the same compound, the growth in assay [8] was 112%; in [9], 89.5%; in assay [10], 47.4%; in [11], 77.5%; in assay [18], 83.1%; in [12], 84.8%. Also, the growth is 80.7% in assay [13]; 47.5% in [14]; 88% in assay [15]; 60.4% in [16]; 60.3% in assay [17].
Regarding `NCc1c(O)ccc2ccccc12`, the growth was 102% in [1]; 96.2% in assay [2]; 96.4% in assay [3]; 90.7% in assay [4]; 73% in assay [5]; 95% in assay [6]. Besides, the growth in assay [7] is 94.7%; in assay [8] it was 103%; in assay [9] it was 109%; in assay [10], 99.1%; in assay [11], 96.6%; in assay [18], 105%. Further, the growth in assay [12] is 102%; in [13] it was 97.2%; in [14], 75.5%; in [15], 92.8%; in [16] it was 95.6%; in [17], 90.8%.
For the compound `COc1ccc(C(C#N)=C2C=CC(=NO)C=C2)cc1`, the growth is 94.9% in [1]; -14.3% (active) in [2]; 94.3% in assay [3]; 47.7% in assay [4]; 137% in assay [5]; -24.7% (active) in assay [6]. Also, the growth is 88.9% in assay [7]; 34.9% in assay [8]; 72.4% in assay [9]; 46.6% in [10]; 103% in [11]; 96.3% in assay [18]. The growth was 113% in [12]; 80.9% in [13]; 106% in [14]; 79% in [15]; 58.1% in assay [16]; 79.1% in assay [17].
As for `CCOC(=O)[C@]1(Br)CC[C@@]1(Br)C(=O)OCC`, the growth in [1] is 109%; in assay [2] it was 91.8%; in assay [3], 92.8%; in assay [4], 127%; in assay [5], 109%; in assay [6], -6.96% (active). The growth in assay [8] was 118%; in [9] it was 120%; in assay [10], 43.6%; in assay [11], 75.4%; in assay [18] it was 99.4%; in assay [12] it was 111%. Also, the growth in assay [13] was 108%; in assay [14], 108%; in assay [15] it was 104%; in assay [16], 80.8%; in [17] it was 86.6%.
